# Pf Dd2 growth: blocks in vitro growth of P. falciparum Dd2. P. falciparum Dd2 growth, SYBR Green, 72 h. Potency, µM (titrated, usually from 28.9 µM), usual class: inhibitors. 120,000 compounds, 4.3% hits. AID 1347417; active means well fitted inhibition curve with a large enough effect; further: nearly all actives have a fitted effect of over 65% in size
#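 Readout: SYBR Green fluorescence, 485 nm excitation, 535 nm emission, after ~16 h lysis at 37C. Before that, Dd2-infected red cells (2.5% hematocrit) grew 72 h with compound, 29 uM top final concentration.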
# Numbers stand for hits; 0 = inactive; [ ] = remark or other dose. The full list was thinned out, with hits kept by preference.
SMILES,Pf Dd2 growth
CN1CC(c2nc(C3CCOCC3)nn2CC(=O)O)CC1=O (stereo not drawn),0
CC(C)CCNC(=O)c1cnc2c(c1)N(C(=O)Cc1ccc(C(C)C)cc1)CCC2,0
Cn1cc(CN2CCN(c3cnccn3)CC2)c(-c2ccc(C3CCCCC3)cc2)n1,10µM
CCCCN(C)CCCNC(=O)c1ccc2nc(N3CCCCC3)sc2c1,8.9µM
Cc1nc(CN2CCOc3c(O)cc(-c4nc5ccccc5s4)cc3C2)no1,0
COc1ccc(S(=O)(=O)N2CCC(C(=O)Nc3ccc(Oc4ccccc4)cc3)CC2)cc1,0
CC1CCN(C(=O)CN2C(=O)NC3(CCC(C(C)(C)C)CC3)C2=O)CC1 (stereo not drawn),0
CC1=Nc2cc(C(=O)NC3CCCC3)ccc2Sc2ccc(C)cc21,0
O=C(NCc1cccc2ccccc12)C1(c2ccc(Cl)cc2)CCOCC1,0
COCc1nncn1C1CCN(C(=O)c2cccc(OC)c2)CC1,0
COc1ccc(-c2nc3c(c(=O)[nH]2)CCN(C(=O)Nc2ccc4c(c2)CCC4)C3)cc1,0
CC(=O)c1ccc(N2CCN(C(=O)c3ccc(Cn4c(=O)[nH]c5ccccc5c4=O)cc3)CC2)cc1,7.9µM
Cc1cnc(C(=O)N2CCc3nnc([C@@H]4C[C@@H](O)CN4C)n3CC2)cn1,0
Cc1cn2nc(C(=O)Nc3ccc(N(C)C)cc3)cc2c(N(C)Cc2ccccc2)n1,0.79µM
COc1ccccc1CNC(=O)c1ccc2c(c1)C(O)CCCCCN2C (stereo not drawn),0
Cn1c(Cn2cccn2)nnc1C1CCCN(C(=O)c2cccc(F)c2)C1 (stereo not drawn),0
C=CCCC(CN1CCCC1)Oc1ccc(C(=O)N2CCOCC2)cn1 (stereo not drawn),6.3µM
NC(=O)[C@@H]1CN(C(=O)c2ccccc2F)C[C@H]1COc1ccccc1,0
C[S+](=O)([O-])N1CCC(c2nnc3n2CCNC3)CC1,0
Cc1nn(C(=O)CCCC(=O)N2CCC(Cc3nncn3C(C)C)CC2)c2ccccc12,0
Cc1ncsc1CN1CCCCCNC(=O)CC1c1ccccc1 (stereo not drawn),0
COc1cccc(-c2ccc3c(N)c(C(=O)Nc4ccc(Cl)cc4F)sc3n2)c1,0
O=C(CCCCCn1c(=O)[nH]c2ccccc2c1=O)NCc1ccc(Cl)cc1,0
COCCO[C@H]1C(=O)N(C2CCN(C(=O)Nc3ccccc3F)CC2)[C@H]1c1ccncc1,0
O=C(CCC[C@@H]1[C@H]2CCCN3CCC[C@@H](CN1C(=O)Nc1ccccc1)[C@@H]23)Nc1ccccc1,0
SMILES,Pf Dd2 growth
COc1ccc(Nc2ccc3nnc(-c4ccc(C)cn4)n3n2)cc1,0
Cc1nn(CC(=O)NCCN2CCOC2=O)c(=O)n1CCc1ccccc1,0
O=C(CCC1CCCN(S(=O)(=O)c2ccccc2)C1)NC1CCS(=O)(=O)C1 (stereo not drawn),0
COc1cccc(CN2CCCOCCNC(=O)CC2)c1OC,0
CCO[C@H]1CN(C(=O)CCn2c(C)cc(C)nc2=O)C[C@@H]1O,0
COc1cc(OC)nc(N2C[C@H]3OC(=O)N(Cc4ccccc4OC)[C@H]3C2)n1,3.5µM
NCCC1CCN(C(=O)Nc2ccccc2)CC1,0
CNC(=O)[C@@H]1C[C@@H](O)CN1C1CCN(C(=O)c2ccc3ccccc3n2)CC1,0
COc1ccc(CN2CCCC3(CC(Cc4ccccc4)=NO3)C2)cc1 (stereo not drawn),0
Cc1noc(C2CC3(CCN(C(=O)Cn4c(=O)oc5ccccc54)CC3)CN2C)n1 (stereo not drawn),0
CCc1ccccc1NC(=O)NCC1CCOCC1,0
COc1ccc(-c2noc(-c3cccn3CC(=O)N3CCN(c4ccccc4F)CC3)n2)cc1F,2.5µM
COc1ccc(N2CCN(c3cc(C)nc4nc(-c5ccc(C)cc5)nn34)CC2)cc1,0
CCOc1ccc(NCc2cccn2-c2nnc(N3CCC(C(=O)NCc4cccc(OC)c4)CC3)s2)cc1,0
CN(C)C[C@@H]1CN(c2ccccn2)C[C@H]1NC(=O)Cn1c(=O)oc2ccccc21,0
CC(=O)c1cccc(NC(=O)Cn2cccc2-c2nc(-c3ccc4c(c3)OCO4)no2)c1,0
Cc1ccc(C2=NC3(CCN(C(=O)Cc4ccccc4C)CC3)ON2)cc1,0
C=CCNC(=O)CCc1c(C)nn(-c2ccccc2)c1Oc1ccccc1F,0
CCOc1ccc(-c2cc3c(=O)n(CCNC(=O)c4ccc(OC)cc4)ccn3n2)cc1,0
Clc1ccc(-c2cnc([C@@H]3COCCN3Cc3ccccc3)[nH]2)s1,0
Clc1ccc(C2Cn3nnc(-c4nc(-c5cccc(Cl)c5)no4)c3CO2)cc1 (stereo not drawn),0
COCC(=O)N[C@H]1C[C@H]2C(=O)Nc3ccc(-c4cccs4)cc3C(=O)N2C1,0
Cc1ccc(/C=C/c2onc(C)c2S(=O)(=O)N2CCC(C(=O)Nc3cc(F)ccc3F)CC2)cc1,0
CC(C)CN1C(=O)c2cccn2CC1C(=O)NCc1ccc(OC(C)C)cc1 (stereo not drawn),0
O=C(C1CC(=O)N(c2n[nH]c3cccc(F)c23)C1)N1CCN(c2ccc(F)cc2)CC1 (stereo not drawn),0
SMILES,Pf Dd2 growth
c1ccc(CCc2noc(-c3ccc(N4CCCOCC4)nc3)n2)cc1,0
CN1CCOC[C@H]1c1ncc(-c2ccc(F)cc2F)[nH]1,0
COc1cccc(CNC(=O)C2CCN(S(=O)(=O)c3c(C)noc3/C=C/c3cccs3)CC2)c1,6.31µM
Cc1nc(CCNS(=O)(=O)c2cccs2)no1,0
CCOc1ccccc1CN1CCCN(Cc2ccncc2)C(c2ccccc2)CC(=O)NCC1 (stereo not drawn),1.26µM
CS(=O)(=O)N1C[C@H]2CCN(Cc3cc(Cl)ccc3F)C[C@H]21,0
Cc1cccc(NC(=O)N2CCC(CC(=O)NCc3ccccc3)C2)c1C (stereo not drawn),0
CCS(=O)(=O)c1ncc(N(Cc2ccco2)Cc2sccc2C)c(C(=O)Nc2cc(C)ccc2C)n1,5.6µM
COc1ccc(Cl)cc1NC(=O)Cn1c(-c2ccccc2)nc(C)c(CCO)c1=O,0
CN(Cc1cccnc1)c1nc2c(c(=O)[nH]1)CCN(Cc1ccc(C(F)(F)F)cc1)CC2,0[5.79 µM]
CCN(CC)C(=O)c1c(-c2ccc(OC)cc2)noc1[C@H](C)O,0
Clc1ccccc1-c1nc(Nc2ccccc2)nc2ccc(Br)cc12,0
Cc1ccc(-n2c(C3CCN(C(=O)Cc4ccccc4Cl)CC3)n[nH]c2=O)cc1,0
COc1ccc(C2C(C#N)=C(N)Oc3n[nH]c(C)c32)cc1 (stereo not drawn),0
COc1ccc(-n2cc(-c3ccc4c(c3)OCO4)n(CC(=O)Nc3cccc(C)c3)c2=O)cc1,13µM
COc1ccc(-c2cc(N3CCCC(NC(=O)c4ccccc4Cl)C3)n[nH]2)cc1 (stereo not drawn),0
Cc1ccc(CCNc2ncnc3onc(-c4ccc(F)cc4)c23)cc1,0
CC(=O)N1CC2(CCN(Cc3ccccn3)C2)Cc2ccccc21 (stereo not drawn),0
